Reference: PubChem BioAssay (EPA / NIEHS)
“And” between values parts separate entries of the source, which are not always exact repeats. Identical values can stand only once. Records with an inconclusive call do not appear. Some compounds were tested as several samples or in several runs, with calls that do not always agree. The source made the active and inactive calls. Rule for the calls: active = hit-call score of the fitted dose curve at least 0.9, where 1 is the maximum; inconclusive = response in the unintended direction; inactive = score below 0.9.

Test: TOX21_p53_BLA_p3_viability: Viability Assessment in the Tox21 HCT-116 p53 Agonism Beta-lactamase Assay, Phase 3 (AID 2283593);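 note: cells exposed to compound for 16 h before reading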
Description: TOX21_p53_BLA_p3 is a cell-based, single-readout assay that uses HCT116, a human intestinal cell line, […] in a 1536-well plate.TOX21_p53_BLA_p3_viability is an assay readout measuring cellular ATP content and detected with CellTiter-Glo Luciferase-coupled ATP quantitation.TOX21_p53_BLA_p3_viability used a type of viability reporter where loss-of-signal activity can be used to understand changes in the cell viability. Furthermore, this assay endpoint can be referred to as a secondary readout, because this assay has produced multiple assay endpoints where this one serves a viability function. To generalize the intended target to other relatable targets, this assay endpoint is annotated to the cell cycle intended target family, where the subfamily is cytotoxicity.
Thawing Method: Place 14 mL of pre-warmed thaw medium into a 15 mL of conical tub. Remove the vial of cells to be thawed from liquid nitrogen and thaw rapidly by placing at 37C in a water bath with gentle agitation for 1-2 minutes. Decontaminate the vial by wiping with 70% ethanol before opening in a biological safety cabinet. Transfer the vial contents drop-wise into 14 mL of thaw medium in a sterile 15-mL conical tub. Centrifuge cells at 900 rpm for 4 minutes and resuspend in thaw medium. Transfer contents to the T75 tissue culture flask containing Thaw Medium and place flask in a humidified 37C/5% CO2 incubator. Switch to growth medium at first passage.Propagation Method: Aspirate medium, rinse once in DPBS, add 0.25% Trypsin/EDTA and swirl to coat the cell evenly. Add an equal volume of Growth Medium to inactivate Trypsin after 2-3 minutes incubation at 37C. Centrifuge cells at 900 rpm for 4 minutes and resuspend in growth medium. Cell should be passage or fed at least twice a week.Assay Protocol: Harvest cells from culture in growth medium and resuspend in assay medium. 2.2 Dispense 4000 cells/5 uL/well into 1536-well black/clear bottom plates using a Multidrop dispenser. After the cells were incubated at 37C for 5 hours, 23 nL of compounds dissolved in DMSO were transferred to the assay plate by a PinTool resulting in a 217-fold dilution. Incubate the plates for 16 hours at 37C, 5% CO2. Add 1 uL of 6X LiveBLAzer FRET B/G (CCF4-AM) Substrate Mixture to each well using a BioRAPTR dispenser and incubate the plates at room temperature for 2 hours. Measure fluorescence intensity at 460 and 530 nm emission and 405 nm excitation by an Envision detector. Data is expressed as the ratio of 460nm/530nm emissions. Add 4 uL of Cell-titer Glo to each well using BioRAPTR and incubate the plates at room temperature for […]. For cell viability readout that measures cytotoxicity, 4 ul/well of CellTiter-Glo reagent was added into the assay plates using a Flying Reagent Dispenser. After 30 min incubation at room temperature, the luminescence intensity in the plates was measured using a ViewLux plate reader.

Structure (SMILES) | outcome | AC50
OCCOc1ccccc1 | inactive | 
COc1nn(CSP(=S)(OC)OC)c(=O)s1 | inactive | 
O=C1c2ccccc2C(=O)N1SC(Cl)(Cl)Cl | inactive | 
COC(=O)c1ccccc1S(=O)(=O)NC(=O)Nc1nc(C)nc(OC)n1 | inactive | 
CN1CSC(=S)N(C)C1 | inactive | 
CCN(CC)C(=O)SCc1ccc(Cl)cc1 | inactive | 
Oc1cc(Cl)ccc1Oc1ccc(Cl)cc1Cl |  | 54.2 µM (active)
COC(=O)c1ccccc1CS(=O)(=O)NC(=O)Nc1nc(OC)cc(OC)n1 | inactive | 
O=C(O)CCCOc1ccc(Cl)cc1Cl | inactive | 
CC1(c2ccc(Oc3ccccc3)cc2)OC(=O)N(Nc2ccccc2)C1=O (centres undefined) | inactive | 
C[C@H]1[C@H](c2ccc(Cl)cc2)SC(=O)N1C(=O)NC1CCCCC1 | inactive | 
O=S(=O)(O)C(F)(F)C(F)(F)C(F)(F)C(F)(F)C(F)(F)C(F)(F)C(F)(F)C(F)(F)F | inactive | 61.4 µM (active)
O=S1OCC2C(CO1)C1(Cl)C(Cl)=C(Cl)C2(Cl)C1(Cl)Cl (centres undefined) | inactive | 54.1 µM (active)
Oc1ccc(Cl)cc1Cc1ccccc1 | inactive | 72.8 µM (active)
O=C(O)C(F)(F)C(F)(F)C(F)(F)C(F)(F)C(F)(F)C(F)(F)C(F)(F)F | inactive | 
CCCN(CCOc1c(Cl)cc(Cl)cc1Cl)C(=O)n1ccnc1 | inactive | 
CC(C)(C)C(O)C(Oc1ccc(Cl)cc1)n1cncn1 (centres undefined) | inactive | 
N#Cc1c(Cl)c(Cl)c(Cl)c(C#N)c1Cl |  | 20.7 µM (active) and 23.1 µM (active)
CCC(C)(NC(=O)c1cc(Cl)c(C)c(Cl)c1)C(=O)CCl (centres undefined) |  | 76.4 µM (active)
CCC(C)(C)C(=O)OC1=C(c2ccc(Cl)cc2Cl)C(=O)OC12CCCCC2 |  | 74.9 µM (active)
O=C(O)COc1ccc(Cl)cc1Cl | inactive | 
COP(=S)(OC)Oc1ccc([N+](=O)[O-])cc1 | inactive | 
CC[C@H](C)[C@H]1O[C@]2(C=C[C@@H]1C)C[C@@H]1C[C@@H](C/C=C(\C)[C@@H](O[C@H]3C[C@H](OC)[C@@H](O[C@H]4C[C@H](OC)[C@@H](O)[C@H](C)O4)[C@H](C)O3)[C@@H](C)/C=C/C=C3\CO[C@@H]4[C@H](O)C(C)=C[C@@H](C(=O)O1)[C@]34O)O2 (tested in a mixture with another compound) | inactive | 15.9 µM (active)
O=[N+]([O-])c1c(Cl)c(Cl)c(Cl)c(Cl)c1Cl | inactive | 
COP(=S)(OC)Oc1ccc(SC)c(C)c1 | inactive | 
ClC1C(Cl)C(Cl)C(Cl)C(Cl)C1Cl (centres undefined) | inactive | 
CC(C)OC(=O)Nc1cccc(Cl)c1 | inactive | 
CC1(C)C(C=C(Cl)Cl)C1C(=O)OC(C#N)c1ccc(F)c(Oc2ccccc2)c1 (centres undefined) | inactive | 
CC(C)(C)C(O)/C(=C\c1ccc(Cl)cc1Cl)n1cncn1 (centres undefined) | inactive | 
O=C(Nc1ccccc1)Nc1cnns1 | inactive | 
